# Screening data deposited in PubChem by Sanford-Burnham Center for Chemical Genomics.
# pCIP destab: p/CIP protein destabilization | Q05BA5 | F442A p/CIP-EGFP cells, EGFP fluorescence, 16 h | decrease of EGFP signal, % at 10 µM | actives 0.01% (n = 290,000);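 active = EGFP signal decrease of at least 30% at 10 µM or well 3 SD below plate mean, unless failing retest; inactive = the rest, including hits failing retest or dose response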
# Target sequence (Q05BA5 1-1403): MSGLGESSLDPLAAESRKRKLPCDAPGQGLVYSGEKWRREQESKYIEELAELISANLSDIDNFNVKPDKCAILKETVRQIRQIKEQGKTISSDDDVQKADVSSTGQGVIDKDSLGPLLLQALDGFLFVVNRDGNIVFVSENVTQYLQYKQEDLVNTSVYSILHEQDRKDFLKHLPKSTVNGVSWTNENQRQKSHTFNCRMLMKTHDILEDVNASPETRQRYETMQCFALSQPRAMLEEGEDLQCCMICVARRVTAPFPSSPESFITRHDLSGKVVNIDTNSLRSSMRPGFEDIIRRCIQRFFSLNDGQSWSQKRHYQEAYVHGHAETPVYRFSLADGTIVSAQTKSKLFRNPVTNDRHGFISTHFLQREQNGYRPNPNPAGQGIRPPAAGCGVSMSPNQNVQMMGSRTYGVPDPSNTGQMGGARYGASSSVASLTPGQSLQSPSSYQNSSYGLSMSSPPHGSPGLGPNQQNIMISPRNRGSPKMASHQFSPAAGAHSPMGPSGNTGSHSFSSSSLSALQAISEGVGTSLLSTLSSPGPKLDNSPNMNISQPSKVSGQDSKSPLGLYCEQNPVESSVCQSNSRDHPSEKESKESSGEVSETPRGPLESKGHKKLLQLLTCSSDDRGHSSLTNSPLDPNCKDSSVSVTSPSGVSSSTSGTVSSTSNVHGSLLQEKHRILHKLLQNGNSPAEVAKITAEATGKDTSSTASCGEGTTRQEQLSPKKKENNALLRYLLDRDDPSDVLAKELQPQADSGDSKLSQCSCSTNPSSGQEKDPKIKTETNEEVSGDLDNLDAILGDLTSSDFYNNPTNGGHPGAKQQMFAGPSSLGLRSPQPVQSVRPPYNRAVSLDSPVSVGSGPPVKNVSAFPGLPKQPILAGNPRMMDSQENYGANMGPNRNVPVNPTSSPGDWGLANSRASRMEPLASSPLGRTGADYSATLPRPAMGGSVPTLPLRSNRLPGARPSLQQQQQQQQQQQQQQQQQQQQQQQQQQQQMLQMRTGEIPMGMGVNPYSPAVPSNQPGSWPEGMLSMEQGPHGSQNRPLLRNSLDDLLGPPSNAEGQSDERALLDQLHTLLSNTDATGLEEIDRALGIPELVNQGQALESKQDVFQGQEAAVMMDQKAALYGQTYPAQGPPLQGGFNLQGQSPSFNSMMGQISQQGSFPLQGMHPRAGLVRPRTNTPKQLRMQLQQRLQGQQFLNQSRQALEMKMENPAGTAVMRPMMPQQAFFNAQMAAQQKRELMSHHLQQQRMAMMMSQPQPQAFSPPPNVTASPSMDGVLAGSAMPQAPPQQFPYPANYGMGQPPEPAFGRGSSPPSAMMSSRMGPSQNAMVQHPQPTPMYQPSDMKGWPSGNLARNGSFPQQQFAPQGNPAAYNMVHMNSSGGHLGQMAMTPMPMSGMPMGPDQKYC
# beta cell repl: inducers of beta-cell replication in MIN6 cells; MIN6 cells proliferation, ATPlite luminescence, 48 h; cells starved in 0.2% serum; 100% = growth in 10% serum; AID 2380; actives 0.29% (n = 330,000); proliferation, % at 10 µM;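 active = compounds whose signal lies at least 3.5 SD above the mean of all wells on their plate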
# MPTP inh: blocks calcium-induced mitochondrial swelling; isolated mouse mitochondria, Ca2+ swelling absorbance, 30 min; inhibition, % at 10 µM; actives 1.4% (n = 360,000);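 active = inhibition of 50% or more, scaled per plate between neutral and stimulator controls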
# GRIN3A LBD mod: modulators (binders) of human NR3A ligand-binding domain | NR3A LBD differential scanning fluorimetry, Tm shift; 0% = protein alone, 100% = glycine-bound protein | Tm shift relative to glycine control, % at 25 µM | actives 2.5% (n = 340,000);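 active = melting temperature shift of at least 10% of the positive control shift, at one fixed dose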
# FAS-TE inh: inhibitors of human fatty acid synthase thioesterase domain | recombinant FAS-TE, OMFH fluorogenic substrate, fluorescence endpoint | actives 0.67% (n = 360,000) | P49327 | inhibition, % at 15 µM | AID 602261;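 active = compounds whose normalised, plate-corrected inhibition of enzyme fluorescence in the single-dose primary screen is 50% or more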
# A number is an active result; n = inactive; x = not tested or not shown. Shown are actives, neighbours in structure and some others; about 4.1% of the full set was active somewhere.
SMILES,pCIP destab,beta cell repl,MPTP inh,GRIN3A LBD mod,FAS-TE inh
Cc1ccc(SCc2c(C(=O)N/N=C/c3ccoc3)nnn2-c2nonc2N)cc1,n,n,n,12,n
Cc1nnc(SCC(=O)Nc2ccc(-c3nc4ccccc4s3)cc2)s1,n,x,n,30,n
O=C(Nc1ccc([N+](=O)[O-])cn1)c1cc(-c2cccc(Br)c2)nc2ccccc12,n,n,n,n,n
Oc1ccc(Br)cc1-c1cc(-c2ccc(Cl)cc2)n[nH]1,n,n,n,42.5,n
COCCCNC(=O)CSC1=Nc2ccccc2C2=NC(c3ccccc3)C(=O)N12 (stereo unspecified),n,n,n,n,n
Cc1ccc(C)c(N2CCN(C(=O)c3ccc(NC4=NC5CS(=O)(=O)CC5S4)cc3)CC2)c1 (stereo unspecified),n,n,n,n,n
CC1(c2nnnn2-c2ccc3c(c2)OCCO3)CCC(=O)N1CCc1ccccc1F (stereo unspecified),x,x,n,x,n
NNC(=O)c1nnsc1-c1csnn1,x,x,n,n,n
NS(=O)(=O)c1ccc(CCNC(=O)C2CCN(S(=O)(=O)c3ccc(Br)s3)CC2)cc1,n,n,n,13,n
Cn1c(C(=O)N2CCN(c3nc4ccccc4s3)CC2)cc2sccc21,n,n,n,n,n
CC(C)NC(=O)Nc1nnc([C@H]2C[C@H](O)[C@@H](CO)O2)s1,x,x,n,x,n
O=C(Nc1ccccc1)c1cc2ccccc2c(=O)s1,n,n,n,n,n
CC(=O)Nc1ccc(S(=O)(=O)Nc2nc3ccc([N+](=O)[O-])cc3s2)cc1,n,n,n,15.7,n
Oc1ccc(/C=N/Nc2nc(N3CCCCCC3)nc(N3CCCCCC3)n2)c(O)c1,n,n,n,15,n
Cc1ccc(C(=O)Nc2ccc(C(=O)/C=C/c3cccs3)cc2)cc1,n,n,n,15,n
CCOc1cc(C2NC(=O)N(C)C(C)=C2C(=O)OC)cc(Br)c1O (stereo unspecified),n,n,n,n,n
Cc1cccc(C(=O)N2CCCC(N3CCN(c4cccc(Cl)c4)CC3)C2)n1 (stereo unspecified),n,n,n,13,n
COc1ccc(-c2noc(N3CCCC(C(=O)Nc4ccccc4F)C3)n2)cc1 (stereo unspecified),n,n,n,13,n
O=c1cc(-c2ccccc2)oc2cc(O)cc(O)c12,x,n,n,n,n
COc1cccc(C(=O)Nc2nc(-c3ccncc3)cs2)c1,n,n,n,n,n
COc1ccc(Nc2nc(N)c([N+](=O)[O-])c(NC3CCCCC3)n2)cc1,n,n,n,11,n
Cc1cc2cc(CNC(=S)Nc3ccc(OC(F)(F)F)cc3)ccc2[nH]1,n,n,n,12,n
CC(=O)Nc1ccc(S(=O)(=O)Nc2nc3ccccc3nc2Nc2ccccc2)cc1,n,n,n,10,n
COc1ccc(N2C(=O)c3ccccc3NC(=O)C2C(=O)Nc2ccc(N3CCOCC3)cc2)cc1 (stereo unspecified),x,x,n,x,x
O=C(N/N=C/c1ccncc1)c1ccc(NC(=O)c2cccc(Cl)c2)cc1,n,n,n,21.6,n
SMILES,pCIP destab,beta cell repl,MPTP inh,GRIN3A LBD mod,FAS-TE inh
CCN(CC)Cc1c(C(=O)N/N=C/c2ccc(OCc3ccccc3C)cc2)nnn1-c1nonc1N,n,n,n,33,n
CNc1nc(=S)[nH]c2ccccc12,n,n,n,n,n
CCN(CC(=O)Nc1c(F)cccc1F)C(=O)c1ccc2ccccc2n1,x,n,n,15,n
O=[N+]([O-])c1cccnc1NCCNc1ncc(C(F)(F)F)cc1Cl,n,n,n,n,n
O=C(/C=C/c1ccc(F)cc1)Nc1ccc(S(=O)(=O)N2CCOCC2)cc1,n,n,n,22,n
CCN(CC)c1ccc(S(=O)(=O)Nc2cc(Cl)ccc2Cl)cc1NC(=S)NC(=O)C1CCCC1,n,n,n,14,n
COc1cc(OC)cc(C(=O)Nc2cc(C)nn2-c2ccccc2)c1,n,n,n,n,n
CCOC(=O)/C(C#N)=C/c1c(Oc2cccc(C)c2)nc2ccccn2c1=O,n,n,n,n,n
CCN(CC)CCNC(Cc1ccccc1)c1cccc(OC)c1 (stereo unspecified),x,x,n,13,n
O=C(NN=C1CCCCCC1)c1c[nH]c2ccccc12,n,n,n,19.6,n
CCOc1ccc(NC(=O)CSc2n[nH]c(=O)n2-c2ccccc2)cc1,n,n,n,n,n
O=C(Nc1ccc(C(=O)N2CCCCC2)cc1)Nc1cccc(Cl)c1,n,n,n,13,n
Cn1ncc([N+](=O)[O-])c1C(=O)Nc1ccc(-c2nc3ccccc3[nH]2)cc1,n,n,n,x,n
O=c1c(/C=N/Nc2ccccc2)c(Sc2nnnn2-c2ccccc2)nc2ccccn12,n,x,n,16,n
NC(=O)c1ccsc1NC(=O)COC(=O)Cc1cccc2ccccc12,n,n,n,24,n
O=C1CC(SC2=NCCS2)C(=O)N1c1ccc(Cl)cc1 (stereo unspecified),n,n,n,24,n
CCCCN(CCCC)C1=Nc2ccccc2N/C1=C(/C#N)C(=O)OCC,n,n,n,17,n
O=S1(=O)N[C@H](Cc2ccccc2)COc2cc(N3CCC[C@@H]3CO)ccc21,x,x,n,x,n
OCCN1CCN(CC(O)COCc2ccc3c(c2)OCO3)CC1 (stereo unspecified),n,n,n,11,n
Cc1cc(C)c2ccc(Cl)cc2n1,n,n,n,n,n
COC(=O)N/N=C/c1c[nH]c2ccccc12,n,n,n,n,n
O=C(CN(c1cccc(Cl)c1)S(=O)(=O)c1ccc(Cl)cc1)N1CCc2ccccc2C1,n,n,n,11,n
COc1ccc2[nH]cc(C=O)c2c1,n,n,n,n,n
O=C(Nc1ccc2c(c1)OCCO2)C(c1ccccc1)n1c(=O)c(-c2cc3ccccc3[nH]2)nc2ccccc21 (stereo unspecified),x,x,n,x,x
CCOC(=O)C1=CCC(c2ccc(C)cc2)N(S(=O)(=O)c2ccc(C)cc2)C1 (stereo unspecified),x,x,n,x,n
SMILES,pCIP destab,beta cell repl,MPTP inh,GRIN3A LBD mod,FAS-TE inh
COc1ccc(CC(N)c2csc(NC(=O)C(c3ccccc3)c3ccccc3)n2)cc1 (stereo unspecified),x,x,n,x,n
CCOC(=O)Cc1csc(NC(=O)c2sc3nc4ccc(CC)cc4cc3c2N)n1,n,n,n,n,n
CCOc1ccc(-n2c(=S)sc3c(=O)n(-c4ccc(F)cc4)c(SCC(=O)O)nc32)cc1,n,n,n,14.9,n
CC(C)CN1CCN(CCCOC(=O)Nc2cccc3ccccc23)CC1C (stereo unspecified),x,x,n,n,n
COCCN1C(=O)CCC1(C)c1nnnn1-c1ccc2ccccc2c1 (stereo unspecified),x,x,n,x,x
CC1=C(C(=O)N2CCOCC2)CC(CC(=O)NCCCN(C)C)C(=O)N1CCCN1CCCC1=O (stereo unspecified),x,x,n,x,n
CN1CCC(=NNC(=O)CN(c2ccccc2)S(=O)(=O)c2ccccc2)CC1,n,n,n,10.3,n
NS(=O)(=O)c1ccc(NC(=O)c2cc(-c3ccccc3O)n[nH]2)cc1,n,n,n,34,n
COc1cccc(-c2nc(-c3ccccc3)c3ccc(Cl)cc3n2)c1,x,x,n,x,n
Cn1nc(C(C)(C)C)cc1NC(=O)C1(C)CCN1C(=O)c1ccccc1CCc1ccccc1 (stereo unspecified),x,x,n,x,n
